Among the test systems are SK-MEL-2 melanoma; SN12C renal; UO-31 renal; TK-10 renal; ACHN renal; CAKI-1 renal; A498 renal; CCRF-CEM leukemia; MOLT-4 leukemia; SR leukemia; RPMI-8226 leukemia; OVCAR-4 ovarian; SK-OV-3 ovarian; IGROV1 ovarian; OVCAR-3 ovarian; HS 578T breast; NCI/ADR-RES ovarian; OVCAR-8 ovarian; OVCAR-5 ovarian; EKVX NSCLC.
Assay in all cases: NCI-60 one-dose screen, 48 h (100 = growth as untreated, 0 = no growth, -100 = all killed)
Details in all cases: 10 µM unless noted

About 83,000 compounds went through this panel and 20% of them were active in at least one assay; those are over-represented in the sample as a whole.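 The test compound was applied at a single concentration to cells in 96-well plates for 48 hours, and percent growth was recorded.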 Unmarked numbers belong to inactive results. Activity calls are given as the source filed them. How the source made its calls: active means growth percent below 10; inactive means the rest.

The source of these data is PubChem BioAssay (NCI).

On to `O=c1ncc(-c2ccc(C(F)(F)F)cc2)c(NC2CCCCCC2)[nH]1`, for which the growth with SK-MEL-2 melanoma was 50.9%; in the experiment with SN12C renal, 45.9%; in the experiment with UO-31 renal, 52.3%; with TK-10 renal, 65.1%; in the experiment on ACHN renal, 24.4%; in the experiment on CAKI-1 renal it was 93%. The growth in the experiment with A498 renal was 84.4%; in the experiment on CCRF-CEM leukemia, 46.4%; in the experiment with MOLT-4 leukemia, 77.7%; in the experiment with SR leukemia, 69%; in the experiment on RPMI-8226 leukemia it was 5% (active); in the experiment on OVCAR-4 ovarian, 53.5%. For the same molecule, the growth in the experiment on SK-OV-3 ovarian is 83.9%; in the experiment with IGROV1 ovarian, 51%; in the experiment on OVCAR-3 ovarian, -2.84% (active); in the experiment on HS 578T breast, 68.6%; in the experiment with NCI/ADR-RES ovarian, 102%.

Turning to `C[C@@H]1[C@H]2[C@H](C=C3[C@@H]4CC[C@H]5Cc6nc7c(nc6C[C@]5(C)[C@H]4C[C@@H](O)[C@@]32C)C[C@@H]2CC[C@H]3C4=C[C@@H]5O[C@@]6(CC[C@](C)(CO)O6)[C@@H](C)[C@@]5(O)[C@@]4(C)[C@H](O)C[C@@H]3[C@@]2(C)C7)O[C@]12CCC(C)(C)O2`, the growth in the experiment on SK-MEL-2 melanoma was 30.8%; with SN12C renal, 67.9%; in the experiment on UO-31 renal, -6.3% (active); in the experiment with ACHN renal it was 42.5%; in the experiment on A498 renal, -72.6% (active); in the experiment with CCRF-CEM leukemia it was 2.79% (active). For the same molecule, the growth in the experiment on MOLT-4 leukemia is -21.1% (active); in the experiment with SR leukemia it was 2.45% (active); in the experiment with RPMI-8226 leukemia, -29.9% (active); in the experiment with OVCAR-8 ovarian, 50.9%; in the experiment on OVCAR-5 ovarian, 8.43% (active); in the experiment with OVCAR-4 ovarian it was 55.5%. Also, the growth with SK-OV-3 ovarian was 9.45% (active); in the experiment on IGROV1 ovarian it was 38.6%; in the experiment on OVCAR-3 ovarian it was 50%; with HS 578T breast, -4.77% (active); with NCI/ADR-RES ovarian, 54%.

Take `Nc1nc2c(nnn2Cc2ccc(Cl)c(Cl)c2)c(=O)[nH]1`: the growth in the experiment on SK-MEL-2 melanoma is 90.1%; in the experiment on SN12C renal, 89.9%; with UO-31 renal, 69.2%; in the experiment with ACHN renal it was 92.4%; in the experiment on A498 renal, 85.5%; in the experiment on CCRF-CEM leukemia, 81.2%. For the same molecule, the growth with MOLT-4 leukemia was 93.8%; in the experiment with SR leukemia, 92%; in the experiment on OVCAR-8 ovarian, 98.5%; in the experiment on OVCAR-5 ovarian, 95.5%; in the experiment on OVCAR-4 ovarian it was 112%; with SK-OV-3 ovarian it was 97.4%. The results for the growth with IGROV1 ovarian, in the experiment with OVCAR-3 ovarian and with NCI/ADR-RES ovarian were 100%, 106% and 105%, respectively.

Turning to `O=C(c1ccc(Cl)cc1)c1ccc(Cl)cc1`, the growth with EKVX NSCLC was 108%; in the experiment on SN12C renal, 102%; with UO-31 renal, 108%; with TK-10 renal, 101%; in the experiment with ACHN renal it was 123%; in the experiment on CAKI-1 renal, 115%. The growth was 97.7% in the experiment with A498 renal; 88.6% with CCRF-CEM leukemia; 106% in the experiment with MOLT-4 leukemia; 93.3% in the experiment with SR leukemia; 115% with RPMI-8226 leukemia; 88.7% with OVCAR-5 ovarian. Moreover, the growth in the experiment with OVCAR-4 ovarian was 92.4%; with SK-OV-3 ovarian it was 114%; in the experiment with IGROV1 ovarian it was 124%; in the experiment on OVCAR-3 ovarian, 105%; with HS 578T breast, 130%; with NCI/ADR-RES ovarian, 103%.

Take `CCCCCc1c(C)[nH]c(/C=C2\N=C(c3ccc[nH]3)C=C2Oc2ccccc2)c1C`: the growth is -63.3% [100 µM] (active) in the experiment on SK-MEL-2 melanoma; -63.4% [100 µM] (active) in the experiment with SN12C renal; -70.1% [100 µM] (active) in the experiment on UO-31 renal; -61% [100 µM] (active) in the experiment with ACHN renal; -62.8% [100 µM] (active) in the experiment on CAKI-1 renal; -75.3% [100 µM] (active) with A498 renal. For the same molecule, the growth was -40.2% [100 µM] (active) in the experiment on MOLT-4 leukemia; 8.8% [100 µM] (active) with SR leukemia; -31.5% [100 µM] (active) with RPMI-8226 leukemia; -90.2% [100 µM] (active) in the experiment on OVCAR-8 ovarian; -99.8% [100 µM] (active) in the experiment with OVCAR-5 ovarian; -54.7% [100 µM] (active) in the experiment on SK-OV-3 ovarian. The growth was -31.6% [100 µM] (active) in the experiment on IGROV1 ovarian, -93.4% [100 µM] (active) with OVCAR-3 ovarian, -7.4% [100 µM] (active) in the experiment with HS 578T breast and -77.1% [100 µM] (active) in the experiment with NCI/ADR-RES ovarian.

As for `CCCCCCCCCCCCCCCCNC(=O)Nc1ccc2ccccc2c1`, the growth was 118% with SK-MEL-2 melanoma; 89.7% with SN12C renal; 104% in the experiment on UO-31 renal; 108% in the experiment on ACHN renal; 107% in the experiment on CAKI-1 renal; 104% with A498 renal. Moreover, the growth in the experiment on MOLT-4 leukemia is 105%; with SR leukemia, 95.6%; in the experiment with RPMI-8226 leukemia, 102%; with OVCAR-8 ovarian, 104%; in the experiment with OVCAR-4 ovarian it was 113%; in the experiment with SK-OV-3 ovarian it was 101%. Further, the growth in the experiment on IGROV1 ovarian was 101%; in the experiment on OVCAR-3 ovarian it was 116%; in the experiment with HS 578T breast, 107%; in the experiment with NCI/ADR-RES ovarian, 110%.

As to `C(#Cc1ccccc1C#Cc1ccccn1)c1ccc(OCCCCCCOc2ccc(C#Cc3ccccc3C#Cc3ccccn3)cc2)cc1`, the growth in the experiment on SK-MEL-2 melanoma was 64.2%; in the experiment on SN12C renal, 67.8%; in the experiment with TK-10 renal, 76.2%; in the experiment with ACHN renal it was 44.2%; with CAKI-1 renal it was 57.9%; in the experiment on A498 renal it was 57.5%. Besides, the growth was 21.6% in the experiment on MOLT-4 leukemia; 5% (active) in the experiment on RPMI-8226 leukemia; 47.6% with OVCAR-8 ovarian; 85.4% with OVCAR-5 ovarian; 46.5% with OVCAR-4 ovarian; 80.9% in the experiment with SK-OV-3 ovarian. Also, the growth with IGROV1 ovarian was -48.8% (active); in the experiment on OVCAR-3 ovarian it was 35.5%; in the experiment on HS 578T breast, 72.7%; in the experiment on NCI/ADR-RES ovarian, 40%.

As for `O=C(Nc1nn2c(-c3cc(C(F)(F)F)cc(C(F)(F)F)c3)nnc2s1)C1CCCC1`, the growth is 21.7% in the experiment with EKVX NSCLC; 11.6% in the experiment on SN12C renal; 8.94% (active) in the experiment with UO-31 renal; -30.4% (active) in the experiment with TK-10 renal; 8.22% (active) with ACHN renal; 7.75% (active) with CAKI-1 renal. Moreover, the growth is -21.8% (active) in the experiment on A498 renal; 13.8% with CCRF-CEM leukemia; -10.2% (active) in the experiment on MOLT-4 leukemia; 20.5% with RPMI-8226 leukemia; 12% with OVCAR-8 ovarian; 18.6% with OVCAR-5 ovarian. Besides, the growth in the experiment with OVCAR-4 ovarian was 18.8%; with SK-OV-3 ovarian, 5.54% (active); in the experiment with IGROV1 ovarian, 40%; in the experiment on OVCAR-3 ovarian, 22.9%; in the experiment on HS 578T breast, 21.6%; with NCI/ADR-RES ovarian, 2.45% (active).
